Screening results as filed in PubChem BioAssay.
Only a selection was taken, and hits are over-represented in it overall.
Cycloheximide cs: counter-screen for Shiga toxin inhibitors: cycloheximide protein synthesis inhibition; actives 12% (n = 300,000); cell reporter, cycloheximide protein synthesis inhibition counterscreen; max response, %; in the data active means max response mostly above about 13%, no sharp cut-off; inactive means mostly below about 14%; further: read at 38.3 µM for the half of the compounds with a filed dose; 0% is about no effect
AMA1 RON2 block: inhibitors of Plasmodium falciparum AMA1-RON2 interaction; AlphaScreen AMA1-biotinylated RON2 peptide binding; Potency, µM (series often up to 58.2 µM), for inactives: at the top dose activity change, negative = inhibition, most hits filed as inhibitors; actives 0.2% (n = 360,000); AID 720542; active means well fitted inhibition curve with a large enough effect; inconclusive means small, poorly fitted or top-dose-only effect; inactive means no such curve, though single readings can be large or run the other way;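 further: potency means the concentration at half of the fitted maximal effect; 0% = vehicle wells and -100% = peptide control; nearly all actives have a fitted effect of over 45% in size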
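AMA1 (3D7) with his tag at 25 nM final met compounds first, then biotinylated RON2 peptide at 25 nM; detection used donor plus acceptor beads, 10 µg/mL apiece, read by AlphaScreen after 30 min at room temperature.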
Shiga toxin inh: Shiga toxin inhibition | AID 2315 | inhibition, % at 38.7 µM | actives 9.2% (n = 290,000) | Vero cells, Shiga toxin protein synthesis inhibition reporter; in the data active means inhibition mostly above about 28%, no sharp cut-off; inactive means mostly below about 43%; further: 0% is about no effect
LASV entry inh: blocks Lassa virus binding to or entry into cells; actives 1.2% (n = 300,000); Lassa virus pseudotype entry inhibition, cell reporter; AID 540256; Potency, µM (top dose mostly 37.9 µM), inactives show at the highest dose activity change, negative = inhibition, usual class: inhibitors; calls by dose curve; tested in HEK293 cells; further: potency means the concentration at half of the fitted maximal effect; on the % scale 0 is the no-effect control and ±100 the full control effect; nearly all actives have a fitted effect of over 50% in size
Marburg entry inh: Marburg virus entry inhibition; Marburg virus pseudotyped entry inhibition, cell reporter; Potency, µM (titrated, usually from 37.8 µM), for the others: top-dose activity change, negative = inhibition, most hits filed as inhibitors; actives 1.8% (n = 300,000); AID 540276; calls by dose curve; tested in HEK293 cells; further: potency means the concentration at half of the fitted maximal effect; on the % scale 0 is the no-effect control and ±100 the full control effect
* = called active by the depositor; [ ] = dose if it differs, or a comment.

For O=[N+]([O-])c1cccc(/C([O-])=C(/C(=S)Nc2cccc3ccccc23)[n+]2ccccc2)c1 the results were Cycloheximide cs 26.7*, AMA1 RON2 block 7.9%, Shiga toxin inh 64.3*, LASV entry inh 11.9%[46.1 µM] and Marburg entry inh 16.2%[46.1 µM].
Cc1ccc(SCC(=O)c2cc(C)c(O)c(C)c2)cc1 was read as Cycloheximide cs 16.8*, AMA1 RON2 block 7.5% and Shiga toxin inh 49.7*.
Screening CC(=O)c1ccc(S(=O)(=O)N2CCN(C(=O)CCC3CCCC3)CC2)cc1 returned AMA1 RON2 block -5.0%, LASV entry inh -18.0% and Marburg entry inh -19.7%.
`Cc1ccc(C(C)C)c(OCCCN2C(=O)NC(C)(C)C2=O)c1` gave Cycloheximide cs -3.8, AMA1 RON2 block 39.6%, Shiga toxin inh -8.9, LASV entry inh 11.6µM* and Marburg entry inh inconclusive.
Screening O=C(c1ccncc1)N1CCc2ccccc2C1 returned Cycloheximide cs -2.0, AMA1 RON2 block -3.4% and Shiga toxin inh -9.2.
For CCN(c1ccccc1)S(=O)(=O)c1ccc(C(=O)NC2CCN(Cc3ccccc3)CC2)cc1 the results were AMA1 RON2 block -0.8%, LASV entry inh inconclusive and Marburg entry inh 0.708µM*.
For COc1cccc(N2C(=O)CC(N3CCc4ccccc43)C2=O)c1 (stereo not drawn) the results were Cycloheximide cs 23.7*, AMA1 RON2 block 6.0%, Shiga toxin inh 35.0*, LASV entry inh 16.7% and Marburg entry inh -2.5%.
Screening CCCCC(=O)/C=C/n1c(=S)oc2ccccc21 returned Cycloheximide cs 35.1*, AMA1 RON2 block 8.2%, Shiga toxin inh 44.1*, LASV entry inh 13.7% and Marburg entry inh 17.8µM*.
Cc1cc(C)cc(N=C2NC(=O)/C(=C/c3cccs3)S2)c1 was read as Cycloheximide cs -1.3, AMA1 RON2 block 26.0%, Shiga toxin inh 3.7, LASV entry inh -4.2% and Marburg entry inh 4.1%.
COC(=O)C(O)(c1ccc(NC(=O)NC2CCCCC2)cc1)C(F)(F)F (stereo not drawn) was read as Cycloheximide cs 35.1*, AMA1 RON2 block -4.8%, Shiga toxin inh 39.0*, LASV entry inh inconclusive and Marburg entry inh inconclusive.
`O=C(Nc1ccc2c(c1)C(=O)OC2)c1ccc(Cl)cc1` gave Cycloheximide cs 18.2*, AMA1 RON2 block 14.2%, Shiga toxin inh 40.1, LASV entry inh 2.4% and Marburg entry inh 9.6%.
For Cc1cc(C)c(S(=O)(=O)N2CCC(N3CCN(Cc4ccc(F)cc4)C(=O)C3=O)CC2)c(C)c1 the results were LASV entry inh -4.2%[46.1 µM].
Screening O=C(CN(c1ccc(Cl)cc1)S(=O)(=O)c1ccccc1)N/N=C/c1ccco1 returned Cycloheximide cs 4.0, AMA1 RON2 block -4.5%, Shiga toxin inh 17.5, LASV entry inh -20.5% and Marburg entry inh -22.8%.
Screening CCOc1ccc(CN(CCc2ccc3c(c2)OCO3)Cc2cc(OC)ccc2O)cc1 returned LASV entry inh -28.6%[46.1 µM] and Marburg entry inh -2.1%[46.1 µM].
For CCC(=O)c1ccccc1OCCCN1C(=O)NC(C)(C)C1=O the results were Cycloheximide cs -7.7, AMA1 RON2 block -5.0%, Shiga toxin inh -11.0, LASV entry inh 0.3% and Marburg entry inh 1.8%.
Screening COc1ccc(-c2noc(CN(C)CCC3CCCCO3)n2)cc1 (stereo not drawn) returned Cycloheximide cs -5.2, AMA1 RON2 block -26.2%, Shiga toxin inh 29.8, LASV entry inh 3.0% and Marburg entry inh 0.6%[46.1 µM].
O=c1c2ccccc2sn1-c1ccc(Cl)cc1Cl was read as AMA1 RON2 block 0.0%.
`COCCNC(=S)Nc1ccc(S(=O)(=O)Nc2ncccn2)cc1` gave Cycloheximide cs -3.6, AMA1 RON2 block -7.3%, Shiga toxin inh -9.8, LASV entry inh -9.1% and Marburg entry inh 15.2%[46.1 µM].
CC1=C(C(=O)Nc2ccccc2)C(c2ccc[nH]2)n2ncnc2N1 (stereo not drawn) was read as LASV entry inh 9.9%[46.1 µM].
`COc1ccc(CN2CCC[C@]3(N[C@H](c4ccccc4)[C@@H]4C(=O)N(Cc5ccccc5)C(=O)[C@@H]43)C2=O)cc1` gave AMA1 RON2 block -6.5%.
`CC1S/C(=N/N=C/c2ccco2)N(Cc2ccc(F)cc2)C1=O` (stereo not drawn) gave Cycloheximide cs 29.7*, AMA1 RON2 block -9.9% and Shiga toxin inh 57.0*.
COc1ccc(-c2nnc(SCC(=O)N3CCCCC3)o2)c(OC)c1 was read as Cycloheximide cs 30.4*, AMA1 RON2 block -4.5%, Shiga toxin inh 25.1, LASV entry inh -11.5% and Marburg entry inh inconclusive.
`O=C(N/N=C1\C2CN3CCN(C2)CC1(c1ccccc1)C3)c1ccc(F)cc1` gave Cycloheximide cs 23.4*, AMA1 RON2 block 15.8%, Shiga toxin inh 0.0, LASV entry inh 28.3% and Marburg entry inh -3.5%[46.1 µM].
Screening CC1CCc2sc(C(=O)Nc3ccc(C(N)=O)cc3)cc2C1 (stereo not drawn) returned Cycloheximide cs 32.3*, AMA1 RON2 block -7.2%, Shiga toxin inh 23.0, LASV entry inh 8.6% and Marburg entry inh 20.1%[46.1 µM].
Screening CCS(=O)(=O)Nc1cccc(C2=NN(S(=O)(=O)CC)C(c3cccs3)C2)c1 (stereo not drawn) returned Cycloheximide cs -6.0, AMA1 RON2 block 0.0% and Shiga toxin inh -4.5.
`CC1S/C(=N/N=C2CCC(C(C)(C)C)CC2)NC1=O` (stereo not drawn) gave Cycloheximide cs 25.9*, AMA1 RON2 block 44.9%, Shiga toxin inh 24.6, LASV entry inh 8.2% and Marburg entry inh 7.0%.
Screening C=CCNC(=O)CN1N=C(c2ccc(C)cc2)CCC1=O returned Cycloheximide cs -1.7, AMA1 RON2 block -3.3%, Shiga toxin inh -6.8, LASV entry inh 15.0% and Marburg entry inh -21.2%.
For Cc1ccc(CSc2nc3ccc(NC(=O)C(C)C)cc3s2)cc1 the results were LASV entry inh -27.0%[46.1 µM] and Marburg entry inh inconclusive.
Screening CCOC(=O)C1CCN(C(=O)Cn2c(=O)oc3cc(S(=O)(=O)N4CCC(C)CC4)ccc32)CC1 returned LASV entry inh 3.5%[46.1 µM] and Marburg entry inh 2.7%[46.1 µM].
For COc1ccc(C(=O)Nc2ccc3ccccc3n2)c(OC)c1OC the results were Cycloheximide cs 50.8*, AMA1 RON2 block -5.4% and Shiga toxin inh 74.0*.
Screening CN(C)c1ccc(C(=S)NCc2ccco2)cc1 returned Cycloheximide cs 84.7*, AMA1 RON2 block -9.7%, Shiga toxin inh active, LASV entry inh inconclusive and Marburg entry inh inconclusive.
`COc1ccc(NC(=O)CCSc2ccc3ccccc3n2)cc1` gave Cycloheximide cs 0.9, AMA1 RON2 block -2.2%, Shiga toxin inh -9.6, LASV entry inh -12.9% and Marburg entry inh inconclusive.
CN(c1ccc(C(=O)NCc2ccncc2)cc1)S(=O)(=O)c1ccc(Cl)cc1 was read as Cycloheximide cs -1.5, AMA1 RON2 block -0.3%, Shiga toxin inh -9.4, LASV entry inh -7.0% and Marburg entry inh inconclusive.
For COc1cccc(CNC(=O)CN2C(=O)COc3ccc(S(=O)(=O)N4CCC(C)CC4)cc32)c1 the results were Cycloheximide cs 10.6, AMA1 RON2 block 6.9%, Shiga toxin inh -11.7, LASV entry inh 8.3%[46.1 µM] and Marburg entry inh -24.6%[46.1 µM].
Screening CCN(CC)c1ccc2cc(-c3nc(-c4cccs4)no3)c(=O)oc2c1 returned LASV entry inh -1.6%[46.1 µM].
